Experimental data as given in PubChem BioAssay (NCATS).
Results filed as inconclusive are left out. Calls of active or inactive are those of the source. Calls follow the shape of the dose curve; as a rule, active = well fitted curve in the direction sought with a large enough effect; inconclusive = small, poorly fitted or top-dose-only effect, or another doubt; inactive = no such curve, though single readings can be large; an effect the other way counts as inactive or inconclusive. Peptide text beside a SMILES is read from it.

Key:
[1] = target: Cellular tumor antigen p53 (Homo sapiens) (UniProt P04637); experiment: Primary qHTS for small molecule compounds that upregulate eGFP-tagged delta133p53alpha (in N-terminal) cells. (AID 2060322); conditions: NCI-H358 eGFP-delta133p53alpha fluorescence, 24 h; activation: stronger effect = higher value;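 also: series mostly up to about 56 µM; 0% = DMSO vehicle and 100% = reference activator; nearly all actives have a fitted effect of over 75% in size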
How it was run: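 NCI-H358 cells pre-induced 24 h with 10 ng/ml doxycycline to express N-terminal eGFP-delta133p53alpha, then dosed 24 h at 37C without doxycycline; fixed, Hoechst-stained, GFP intensity by laser scanning cytometry, normalized to DMSO (0%) and 57.5 uM 5-azacytidine (100%).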

[2] = target: Aldehyde dehydrogenase, mitochondrial (Homo sapiens) (UniProt P05091); experiment: qHTS for Inhibitors of the Aldehyde Dehydrogenase Family (ALDH2) Primary screen (AID 2061308);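 also: plate controls were vehicle for no effect and reference inhibitor for full effect; nearly all actives have a fitted effect of over 55% in size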
[3] = target: Retinaldehyde dehydrogenase 3 (Homo sapiens) (UniProt P47895); experiment: qHTS for Inhibitors of the Aldehyde Dehydrogenase Family (ALDH1A3) Primary screen (AID 2061315);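 also: plate controls were DMSO vehicle for no effect and reference inhibitor for full effect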

Sequence of Cellular tumor antigen p53 (Homo sapiens) (P04637 whole entry, looked up): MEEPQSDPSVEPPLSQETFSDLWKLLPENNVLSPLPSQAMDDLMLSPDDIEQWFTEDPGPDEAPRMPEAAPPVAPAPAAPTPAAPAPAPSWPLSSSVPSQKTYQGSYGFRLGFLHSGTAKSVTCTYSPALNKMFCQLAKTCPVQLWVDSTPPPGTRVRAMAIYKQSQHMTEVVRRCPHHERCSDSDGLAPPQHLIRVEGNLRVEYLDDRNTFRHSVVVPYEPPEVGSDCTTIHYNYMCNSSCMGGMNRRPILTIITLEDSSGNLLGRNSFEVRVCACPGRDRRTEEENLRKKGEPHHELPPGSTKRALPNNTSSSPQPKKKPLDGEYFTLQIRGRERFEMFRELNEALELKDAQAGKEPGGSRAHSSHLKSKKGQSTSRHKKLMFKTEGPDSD

COc1cc(CCO)ccc1O[C@@H]1O[C@H](CO)[C@@H](O)[C@H](O)[C@H]1O
inactive: activation [1] 5.36% | Potency [2] | Potency [3]

CC12CC(c3ccoc3)OC(=O)C1CCC1(C)C2CCC(O)C1(C)O (configuration not stated)
inactive: activation [1] 23.7% | Potency [2] | Potency [3]

CC(C)C(C#N)O[C@@H]1O[C@H](CO[C@@H]2O[C@@H](C)[C@H](O)[C@@H](O)[C@H]2O)[C@@H](O)[C@H](O)[C@H]1O (some centres not stated)
inactive: activation [1] -3.82% | Potency [2] | Potency [3]

COCCCNC(=O)c1ccc(Cn2c(=O)c3ccccc3n(Cc3ccc(C(C)C)cc3)c2=O)cc1
inactive: activation [1] 7% | Potency [2] | Potency [3]

CC(C)C(O)(CO)CCO[C@@H]1O[C@H](CO[C@H]2OC[C@](O)(CO)[C@H]2O)[C@@H](O)[C@H](O)[C@H]1O (some centres not stated)
inactive: activation [1] -13% | Potency [2] | Potency [3]

CC1(C)CC[C@]2(C(=O)O[C@@H]3O[C@H](CO[C@@H]4O[C@H](CO)[C@@H](O)[C@H](O)[C@H]4O)[C@@H](O)[C@H](O[C@@H]4O[C@H](CO)[C@@H](O)[C@H](O)[C@H]4O)[C@H]3O)CC[C@]3(C)C(=CCC4[C@@]5(C)CC[C@H](O[C@@H]6OC[C@@H](O)[C@H](O)[C@H]6O)[C@@](C)(C(=O)O)C5CC[C@]43C)[C@@H]2C1 (some centres not stated)
inactive: activation [1] 0% | Potency [2] | Potency [3]

CC12CCC(OC3OC(CO)C(O)C(OC4OC(CO)C(O)C(O)C4O)C3O)CC1CCC1C2CCC2(C)/C(=C3/COC(=O)C3)CCC12O (configuration not stated)
inactive: activation [1] -3.82% | Potency [2] | Potency [3]

COC(=O)C(C)C1CCC2(C)C(=O)C=CC(C)(O)C2C1O (configuration not stated)
inactive: activation [1] 26% | Potency [2] | Potency [3]

C=C1[C@H](OC(C)=O)[C@H]2[C@@H](OC(C)=O)[C@](C)(OC(C)=O)C[C@]2(OC(C)=O)C(=O)[C@H](C)/C=C/C(C)(C)C(=O)[C@H](OC(=O)C(C)CC)[C@H]1OC(C)=O (some centres not stated)
inactive: activation [1] -14.5% | Potency [2] | Potency [3]

COC(=O)C1C(c2ccc(O)cc2)C(C(=O)OC)C1c1ccc(O)cc1 (configuration not stated)
inactive: activation [1] -16.1% | Potency [2] | Potency [3]

CC(=O)OC(C)C(C)(O)C(=O)O[C@@H]1CC[C@]2(C)CC(=O)C(=C(C)C)C[C@H]2[C@]1(C)OC(C)=O (some centres not stated)
inactive: activation [1] 2.29% | Potency [2] | Potency [3]

COc1cc(C#N)ccc1S(=O)(=O)Nc1ccc2c(c1)cc(C)c(=O)n2C
inactive: activation [1] -7% | Potency [2] | Potency [3]

COc1c(C(O)CC(C)C)ccc2c1C(=O)OCc1cc(C)cc(O)c1O2 (configuration not stated)
inactive: activation [1] -2.68% | Potency [2] | Potency [3]

Cc1cc(Nc2nc(NC(C)c3ncc(F)cn3)ncc2Cl)n[nH]1 (configuration not stated)
inactive: activation [1] 8.04% | Potency [2] | Potency [3]

C[C@@H]1O[C@@H](OC[C@H]2O[C@@H](Oc3cc(O)cc4c3C(=O)C(O)(Cc3ccc(O)cc3)O4)[C@H](O)[C@@H](O)[C@@H]2O)[C@H](O)[C@H](O)[C@H]1O (some centres not stated)
inactive: activation [1] -11.5% | Potency [2] | Potency [3]

CN1CCN(C(=O)c2cc3cc(Cl)ccc3[nH]2)CC1
inactive: activation [1] -0.893% | Potency [2] | Potency [3]

CC(=O)NC(Cc1ccccc1)C(=O)NC(C(=O)O)C(C)C (stereo not drawn) (Ac-Phe-Val-OH; configuration not given here)
inactive: activation [1] 0% | Potency [2] | Potency [3]

CC1(C)CCC[C@]2(C)[C@H]3CC(=O)O[C@]3(C)CC[C@@H]12
inactive: activation [1] 20.3% | Potency [2] | Potency [3]

CC(C)c1ccc2c(c1)C(O)CC1C(C)(C(=O)O)CCCC21C (configuration not stated)
inactive: activation [1] -6.11% | Potency [2] | Potency [3]

CC(=C\C(C)O)/C=C(\C)C(=O)CC1CC(CC(N)=O)CC(=O)O1 (configuration not stated)
inactive: activation [1] -16.8% | Potency [2] | Potency [3]

Cc1cc(OCCCS(C)(=O)=O)cc(C)c1-c1cccc(COc2ccc(C3=CC(=O)NS3=O)cc2)c1 (configuration not stated)
inactive: activation [1] -18.3% | Potency [2] | Potency [3]

C/C1=C\C[C@]2(C)C(=O)C(O)=C([C@H](C)CO)[C@H]2C/C=C(\C)[C@@H](O)CC/C(C)=C/CC1
inactive: activation [1] -6.11% | Potency [2] | Potency [3]

COc1c2c(nc3occc13)C(CC=C(C)C)(OC)C(O)CC2 (configuration not stated)
inactive: activation [1] 5.34% | Potency [2] | Potency [3]

CC(=O)O[C@@H]1C[C@]2(C)[C@@]3(CCC4[C@@]5(C)CC[C@H](O[C@@H]6O[C@H](C(=O)O)[C@@H](O)[C@H](OC7OC(CO)C(O)C(O)[C@H]7O[C@@H]7O[C@@H](C)[C@H](O)[C@@H](O)[C@H]7O[C@@H]7OC[C@](O)(CO)[C@H]7O)[C@H]6OC6OC(CO)C(O)C(O)C6O)C(C)(C)C5CC[C@]42C)OC[C@@]12CCC(C)(C)CC23 (some centres not stated)
inactive: activation [1] -16% | activity change, negative = inhibition [2] 9.13% [at 11.2 µM] | activity change, negative = inhibition [3] 6.07% [at 11.2 µM]
